Hit rate of the full screen: of about 260,000 compounds, about 1,500 (0.58%) were called active. About 5% were inconclusive and are not listed.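 The calls were made as follows: active = inhibition above a set limit at one or more doses, reproduced on every date tested; inconclusive = results disagree between test dates, or hit never tested in dose response; inactive = the rest.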 Not all results are given here. Entries with a potency or affinity are not part of this list.
Target: Virion infectivity factor (Human immunodeficiency virus type 1 group M subtype B (isolate BH10)) + Virion infectivity factor (Human immunodeficiency virus type 1 group M subtype B (isolate BRU/LAI)) + Virion infectivity factor (Human immunodeficiency virus type 1 group M subtype B (isolate PCV12)) + Virion infectivity factor (Human immunodeficiency virus type 1 group M subtype B (isolate HXB2)) + DNA dC->dU-editing enzyme APOBEC-3G (Homo sapiens) (UniProt P69720+P69721+P69722+P69723+Q9HC16)
Experiment: HIV-1 Vif–A3G interaction blockers – biochemical, TR-FRET, GST-Vif 1-94, biotin-A3G peptide, dose response retest, primary screen (AID 1117319);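 also: Vif residues 1-94 fused to GST binding biotinylated APOBEC3G peptide 110-148; 0% = full assay without inhibitor and 100% = GST in place of GST-Vif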
Conditions: TR-FRET GST-Vif / biotin-A3G peptide binding; stronger effect = higher value

inhibition, inactive:
O=C(COC(=O)/C=C/c1cccc(Br)c1)NCCC1=CCCCC1 12.4%
Cc1cc(C(=O)N2CCN(c3ccccc3Cl)CC2)c(C)o1 3.3%
C=CCNc1nc(-c2ccc(OC)cc2OC)cs1 -8.96%
COc1cc(NC(=O)COc2ccc(Cl)cc2)ccc1NC(=O)C(C)C 1.28%
CCCSc1cc(N)cc([N+](=O)[O-])c1 -12.3%
CCN(CC)CCN(C(=O)CCS(=O)(=O)c1ccccc1)c1nc2cc(C)cc(C)c2s1 7.31%
O=C(CSc1ncn[nH]1)Nc1ccc2c(c1)CCC2 -3.75%
N#Cc1ccc(/C=N/NC(=S)Nc2ccc(S(=O)(=O)N3CCOCC3)cc2)cc1 27.6%
O=S(=O)(c1ccc(NC(=S)N/N=C/c2ccc(N3CCOCC3)cc2)cc1)N1CCOCC1 0.51%
CCCOc1ccc(/C=N/NC(=S)Nc2ccccc2[N+](=O)[O-])c(O)c1 5.31%
O=[N+]([O-])c1cc(/C=N/NC(=S)Nc2ccccc2Cl)ccc1Cl 8.67%
CCOc1ccc(/C=N/NC(=O)C(OC)c2ccccc2)cc1 (configuration not stated) -8.04%
Cc1nnc(N(C)C(=O)c2cccnc2)s1 -3.79%
COc1ccc(/C=N/NC(=O)c2ccccc2)cc1CN1CCN(c2ccc(F)cc2)CC1 1.7%
COc1ccc(/C=N/NC(=O)c2ccccc2O)cc1Cn1cc([N+](=O)[O-])cn1 22.8%
COc1ccc(/C=N\NC(=O)c2cccc([N+](=O)[O-])c2)cc1Cn1cc([N+](=O)[O-])cn1 9.14%
COc1cc(C(=O)N/N=C/c2ccc(OC)c(CN3CCN(c4ccc(F)cc4)CC3)c2)ccc1O -4.76%
CC(=O)Oc1cc2c(cc1OC(C)=O)C(=O)CCCC2 -3.59%
CCc1cccc2c(C(=O)CSc3nncn3C)c[nH]c12 3.36%
O=C(COC(=O)c1ccccn1)NCc1cccc(Cl)c1 11.7%
CCC1CCCCN1C(=O)c1ccccc1OC1CCN(S(C)(=O)=O)CC1 (configuration not stated) 6.69%
Oc1c(CN2CCOCC2)cc(-c2ccccc2)cc1CN1CCOCC1 2.33%
Cc1c(Cl)cc(C(C)C)c(O)c1CN1CCOCC1 -0.22%
O=C(NCCCN1CCOCC1)c1csc2c1CCCC2 -1.89%
CCOc1ccc(-c2cc(C(=O)NCCCN3CCOCC3)c3ccccc3n2)cc1 -4.67%
COc1ccc(C2NC(=O)NC(O)(C(F)(F)F)C2C(=O)c2ccccc2)cc1OC (configuration not stated) -3.65%
O=C1NC(c2cn(-c3ccccc3)nc2-c2cccs2)C(C(=O)c2cccnc2)C(O)(C(F)(F)F)N1 (configuration not stated) 1.08%
CCC(Oc1ccccc1)C(=O)Nc1ccc(S(=O)(=O)N2CCOCC2)cc1 (configuration not stated) 15.9%
CCc1nc(SCC(=O)N2CCCC2)c2ccccc2n1 14.3%
CCOc1cc(C(=O)Nc2ccc(N3CCOCC3)cc2)cc(Br)c1OC 12.9%
O=S(=O)(Nc1cc(C(F)(F)F)ccc1N1CCOCC1)c1ccccc1 2.04%
Cc1ccc(S(=O)(=O)Nc2cc(C(F)(F)F)ccc2N2CCOCC2)cc1 1.57%
COc1ccc(NS(=O)(=O)c2cccc(C(=O)NCC3CCCO3)c2)cc1 (configuration not stated) 1.68%
COc1ccccc1N1CCN(CC(=O)Nc2cccc(F)c2)CC1 -5.83%
O=C(CN1CCN(Cc2ccccc2)CC1)Nc1ccc2c(c1)CCC2 -3.36%
O=C(CN1CCCC1)Nc1ccc2c(c1)CCC2 -3.44%
CC1CCN(CCNC(=O)c2ccc(NC(=O)C3CCCO3)cc2)CC1 (configuration not stated) 2.71%
O=C(Nc1ccc2c(c1)CN(Cc1ccccc1O)CC2)C1CCCO1 (configuration not stated) -4.54%
CCc1ccc(CC)c(S(=O)(=O)Nc2ccc(O)c(C(=O)O)c2)c1 -4.21%
O=C(O)c1ccc(NS(=O)(=O)c2cc(Cl)ccc2Cl)cc1O 3.01%
O=C(Nc1ccc(Br)cc1)C1CCN(C(=O)c2ccc(F)cc2)CC1 -10.6%
CCOC(=O)c1cnc(SCC(=O)OCC(=O)N(CC)C2CCS(=O)(=O)C2)nc1N (configuration not stated) 4.12%
COc1cccc(NC(=O)CN(C)C(=O)/C=C/c2cn(Cc3ccccc3)nc2-c2cccnc2)c1 -9.6%
O=C(Nc1ccc(F)cc1)C(c1ccccc1)N1CCN(S(=O)(=O)c2c(F)cccc2F)CC1 (configuration not stated) 22.6%
Cc1ccc(S(=O)(=O)N2CCN(C(C(=O)Nc3ccc(F)cc3)c3ccccc3)CC2)cc1 (configuration not stated) 69.8%
COC(=O)CCC(=O)OC1(C)C(=O)C=C2C=C(C3CC3)N(Cc3ccc(OC)cc3)C=C2C1=O (configuration not stated) 31.5%
CC(C)OCCCN1C=C2C(=O)C(C)(OC(=O)CCc3ccccc3)C(=O)C=C2C=C1c1ccc(C#N)cc1 (configuration not stated) 12.3%
COC(=O)CCC(=O)OC1(C)C(=O)C=C2C=C(C3CC3)N(CCCOC(C)C)C=C2C1=O (configuration not stated) 20.5%
COc1ccc(N2C=C3C(=O)C(C)(OC(=O)CCc4ccccc4)C(=O)C=C3C=C2c2ccc(C#N)cc2)cc1 (configuration not stated) 11.3%
O=[N+]([O-])c1ccc2nc(SCc3ccccc3Cl)sc2c1 2.57%
CC(C)n1c(SCC(=O)N2c3ccccc3Sc3ccccc32)nc2c1c(=O)n(C)c(=O)n2C 1.71%
Cc1ccc2cccc(SCC(=O)NCc3ccco3)c2n1 5.4%
Cc1ccc(S(=O)(=O)N(C)c2ccc(C(=O)NCC(c3ccco3)N3CCCC3)cc2)cc1 (configuration not stated) -9.74%
CC(C)(C)c1ccc(/C=C/C(=O)N2CCc3ccccc3C2)cc1 7.01%
Cc1ccc(/C=C/C(=O)N2CCc3ccccc3C2)cc1 0%
CC12CCC(=O)C=C1CCC1C2C(O)CC2(C)C1CCC2(O)C(=O)COC(=O)COCC(=O)O (configuration not stated) 0.66%
COc1ccccc1NC(=O)c1ccc(NC(=O)c2cc3c(s2)CCC3)cc1 -2.47%
CNC(=O)COC(=O)c1cc2c(s1)CCCC2 0.25%
Cc1c(/C=N/O)c2ccccn2c1C(=O)c1ccc(F)cc1 -0.95%
CC(C)C1CC(C(F)(F)F)n2nc(C(=O)O)cc2N1 (configuration not stated) 7.12%
Cc1cc(C)nc(SCc2nnc(SCC(=O)Nc3nc(-c4ccccc4)cs3)n2C)n1 -21.4%
Cc1ccc(N2CCN(c3ccc(C)cc3)C2c2ccncc2)cc1 13.1%
Cc1ccc(N2CCN(c3ccc(C)cc3)C2c2cccnc2)cc1 -3.62%
N#CCCN(C(=O)COC(=O)c1cc(S(=O)(=O)N2CCOCC2)ccc1Cl)c1ccc(F)cc1 -1.91%
CC(=O)Nc1ccc2nc(NC(=O)CS(=O)(=O)c3ccccc3)sc2c1 5.59%
Cc1ccc(NS(=O)(=O)c2c(C)[nH]c(=O)[nH]c2=O)cc1C 0.84%
Cc1[nH]c(=O)[nH]c(=O)c1S(=O)(=O)Nc1cccc(C(F)(F)F)c1 -6.82%
Cc1ccc(C)c2[nH]c(=O)c(CCNC(=O)c3cc4ccccc4o3)cc12 24.9%
O=C(Cc1ccccc1)NC1CCN(C(=O)c2ccc([N+](=O)[O-])cc2)CC1 -1.3%
CCOc1ccccc1CN1CCN(Cc2csc(C(C)=O)c2)CC1CCO (configuration not stated) 3.88%
Nc1nonc1C(=O)N/N=C/c1ccc(-c2cccc([N+](=O)[O-])c2)o1 -3.49%
Cc1cc([N+](=O)[O-])c(C)cc1-c1ccc(/C=N/NC(=O)Cn2nnnc2N)o1 9.49%
C=CCN1C(=O)C(CC(=O)Nc2ccc(C)cc2)SC1=Nc1c(C)n(C)n(-c2ccccc2)c1=O (configuration not stated) 4.69%
O=C(Cc1c(F)cccc1Cl)NCc1cccnc1 -4.5%
CC(=O)Nc1ccc(OCC(O)CN2CCN(c3ccc(Cl)cc3)CC2)cc1 (configuration not stated) 22.8%
Cc1ccc(SCCCCN2C(=O)NC(C)(C)C2=O)cc1 -3.51%
CC1(C)NC(=O)N(CCSc2ccc(Cl)cc2)C1=O -1.11%
CCc1cccc(CC)c1NC(=O)C(NS(=O)(=O)c1cccs1)c1ccccc1 (configuration not stated) 9.9%
CCOC(=O)C1=C(COC(=O)c2ccc(Cl)nc2)NC(=O)NC1C (configuration not stated) 5.43%
O=C(O)CCCCCCCCCCC1CCC(O)C1O (configuration not stated) -4.99%
CC1NC(=O)NC1CCCCC(=O)O (configuration not stated) 3.51%
CC(=O)N(c1ccccc1C)c1ccccc1C -4.05%
CSCCC(NC(=O)c1ccccc1)C(=O)NCCCSc1ccccc1 (configuration not stated) -3.49%
O=C(CCC1CCCC1)NNC(=O)c1ccccc1O -4.22%
COc1ccc(CCNC(=O)COc2ccc(S(=O)(=O)N3CCCC3)cc2)cc1 -4.34%
CC(C)NS(=O)(=O)c1ccc(OCC(=O)NCCC2=CCCCC2)cc1 2.83%
Cc1nnc(SCC(=O)N2CCN(S(=O)(=O)c3ccccc3)CC2)s1 -8.25%
CCc1ccc(/C=N/n2c(C3CCCCC3)n[nH]c2=S)cc1 -5.47%
CC(C)(CO)NCc1cc(Br)ccc1OCc1ccccc1 -4.77%
CCC1=NN2C(=N)/C(=C\c3ccc(OCCOc4ccc(NC(C)=O)cc4)c(OC)c3)C(=O)N=C2S1 -0.34%
COc1ccc(OC)c(N)c1 14.5%
COc1ccc(C(=O)c2ccc(OC)cc2O)c(O)c1 4.6%

— PubChem BioAssay AID1117319 (Southern Research Institute, 2015)
